Laboratory results: PubChem BioAssay AID463173 (ICCB-Longwood Screening Facility, Harvard Medical School, 2010)
Hit rate of the full screen: of about 52,000 compounds, about 4,300 (8.3%) were called active. This is one part of a sample in which actives are shown more often than they occur. Values without a mark were called inactive. Cut-off read from the data, not from the text of the source: active = survival mostly below about 52% (no sharp cut-off); inactive = mostly above about 56%.

Each compound was assayed on DeltatarO mutant (assay: S. aureus survival, RN4220 and DeltatarO strains – OD600, teichoic acid synthesis inhibitors, primary screen (AID 463173)). Details: S. aureus RN4220 wild type/DeltatarO growth, OD600, 18 h, active compounds read low, screened at 18.75 µg/mL (by protocol).

Structure (SMILES)	survival
Cc1cc(C)c(NC(=O)C2CCN(c3nnc(C)c4c(C)n(-c5ccccc5)nc34)CC2)c(C)c1	52% (active)
Cc1noc(Cn2c(=O)c3cc4c(cc3n(CC(=O)Nc3ccccc3F)c2=O)OCO4)n1	77%
O=C1CS/C(=N/c2nc(-c3ccccc3)cs2)N1	83%
O=C1c2[nH]nc(-c3ccccc3O)c2C(c2ccccc2F)N1Cc1cccnc1 (stereo not drawn)	87%
Cc1ccc(C(=O)N2CCN(c3ccccc3)CC2)cc1	87%
CCOc1ccc(-n2nc3ccc(NC(=O)c4cccc(F)c4)cc3n2)cc1	84%
Cc1c(NC(=O)c2ccc(-c3cccc([N+](=O)[O-])c3)o2)cccc1-c1nc2cc(Cl)ccc2o1	52%
CCOc1ccc(-c2nnc(SCC(=O)NC3CCCC3)nc2-c2ccc(OCC)c(OC)c2)cc1OC	71%
CCc1cccc(NC(=O)c2c(C)oc3ncnc(N4CCCCC4)c23)c1	54%
COc1ccc(CNC(=O)C2CCN(c3nnc(-n4cccc4CNc4ccc(C)cc4)s3)CC2)c(OC)c1	70%
O=S(=O)(Nc1ccc(Br)cc1F)c1ccc2nc(-c3ccccc3)[nH]c2c1	72%
Cc1ccc2nc(-c3ccc(Cl)cc3)cc(C(=O)OCC(=O)c3ccccc3)c2c1	58%
COC(=O)c1cc2oc(C)cc2n1Cc1cccc(Cl)c1	-8% (active)
O=C(CNCc1ccccc1F)Nc1ccc(N2CCCC2)cc1	102%
COc1ccc(Br)c2c1-c1nc(NC(=O)c3ccc(F)cc3)sc1C2	67%
CCOc1ccc(OCC)c(NS(=O)(=O)c2ccc3[nH]c(=O)ccc3c2)c1	8% (active)
COc1cccc(CNC(=O)c2cc3cccc4c3n2CC(C)S4)c1OC (stereo not drawn)	84%
COc1cc(OC)c(C2Nc3ccccc3-c3nnc(SCc4ccccc4)nc3O2)cc1OC (stereo not drawn)	54%
COCc1oc2ccc(NS(=O)(=O)c3ccc(C)cc3)cc2c1C(=O)OC	60%
CCC1CCCCN1S(=O)(=O)c1ccc(NC(=O)c2cc(=O)c3c(C)cc(C)cc3o2)cc1 (stereo not drawn)	45%
Cc1ccc2c(=O)cc(C(=O)Nc3ccc(S(=O)(=O)N4CCC(C)CC4)cc3)oc2c1C	60%
CCCCCOC(=O)CSc1nc2sc3c(c2c(=O)n1-c1ccccc1)CC(C)(CC)OC3 (stereo not drawn)	36% (active)
CCCn1c(=O)c2sccc2n2c(CCCC(=O)Nc3ccc(C)c(F)c3)nnc12	88%
O=C(NCCCN1CCN(c2ccc(F)cc2)CC1)Nc1ccc(Cl)cc1	72%
O=C(CSc1c2c(nc3ccc(Cl)cc13)CCCC2)NCc1ccccc1Cl	119%

Structure (SMILES)	survival
Cc1oc(-c2ccc(Cl)cc2)nc1CS(=O)CC(=O)NCc1ccc(Cl)cc1 (stereo not drawn)	63%
COc1ccc(OC)c(NC(=O)c2ccc3c(c2)c(C)c(C)n3Cc2ccc(F)cc2)c1	122%
O=C(Nc1ccc(C(F)(F)F)cc1)c1cc(S(=O)(=O)NC2CCCCCC2)ccc1F	25% (active)
CCS(=O)(=O)c1ncc(Cl)c(C(=O)N2CCN(c3cccc(Cl)c3)CC2)n1	8% (active)
CC1(C)N([O-])C2=C(CCCC2)[N+]1=O	83%
CCS(=O)(=O)c1ncc(Cl)c(C(=O)N2CCN(c3ccc(OC)cc3)CC2)n1	68%
CCOc1ccc(-c2cccc(NS(=O)(=O)c3ccc(F)cc3F)c2)nn1	77%
O=S(=O)(/C=C/c1ccccc1)N1CCOCC1	67%
Cc1ccc(-n2ncc(C(=O)NCCN3CCc4ccccc4C3)c2C2CCN(C(=O)OC(C)(C)C)CC2)cc1C	99%
Cc1oc2ncn(C)c(=O)c2c1C(=O)Nc1ccccn1	102%
CCOC(=O)N1CCN(Cc2nc3cc([N+](=O)[O-])ccc3n2C(C)C)CC1	92%
CCn1cc(C(=O)NCCCOC)c(=O)c2cc(S(=O)(=O)N3CCCC3)ccc21	92%
Cc1cccc(C(=O)Nc2nnc(S(=O)(=O)N(C)c3ccccc3C)s2)c1	32% (active)
COc1cccc(-c2nc3c(C#N)c[nH]n3c2NC2CCCCC2)c1	72%
CC(C)(C)OC(=O)N1CCC(c2c(C(=O)NCc3ccc(F)cc3)cnn2-c2ccc(F)cc2)CC1	-5% (active)
CSc1ccc(CNC(=O)c2cc3c(=O)n(Cc4ccco4)ccc3nc2C)cc1	94%
N#C/C(=C\c1ccc(-c2ccc(Cl)c(C(=O)O)c2)o1)c1nc2ccccc2[nH]1	55% (active)
COc1ccc2c(CNC3CCC(C)CC3)c(C(=O)O)n(Cc3ccc(F)cc3)c2c1 (stereo not drawn)	70%
CCOc1ccc(C(=O)C(CC(CN2CCOCC2)C(=O)c2ccc(OCC)cc2)CN2CCOCC2)cc1 (stereo not drawn)	104%
Cc1ccc(S(=O)(=O)c2nc(-c3cccs3)oc2SCC(=O)Nc2cc(C)cc(C)c2)cc1	70%
O=C(Nc1cc(Cl)cc(Cl)c1)c1ccc(F)c(S(=O)(=O)N2CCN(c3ccccc3F)CC2)c1	84%
CSc1nn(Cc2cccc(F)c2)c(N(C(C)=O)C(C)=O)c1S(=O)(=O)c1ccccc1	84%
Cn1c(=O)n(C)c2cc(N3CCOCC3)c(NS(=O)(=O)c3ccc(F)cc3)cc21	126%
COc1ccccc1N1CCN(c2ncnc3c2c(-c2ccccc2)cn3-c2cccc(C)c2)CC1	70%
COc1ccc(-n2ccnc(NCc3ccc(C)cc3)c2=O)cc1OC	94%

Structure (SMILES)	survival
CCOc1ccc(-n2nc(CO)c(C(=O)NCc3ccccn3)n2)cc1	53%
Cc1ccc(-c2nc3ccccc3[nH]2)cc1NC(=O)COc1ccc(Cl)cc1Cl	18% (active)
Cc1ccccc1NC(=O)c1c(C)oc2ccc(O)c(CN3CCCCCC3)c12	107%
CCOc1ccccc1NC(=O)Cn1c(=O)n(-c2ccc(Cl)cc2)c(=O)c2oc3ccccc3c21	69%
CCCNS(=O)(=O)c1cc(-c2nn3c(C)nnc3c3ccccc23)ccc1C	61%
Cc1ccc(NC(=O)/C(C#N)=C/c2cn(CC(=O)NCc3ccco3)c3ccccc23)cc1Cl	64%
COc1ccc(-c2[nH]c3ccccc3c2SCCNC(=O)c2ccc(S(=O)(=O)N(C)C)cc2)cc1	67%
COc1ccc(-c2csc(=Nc3ccccc3)n2CCO)cc1F	58%
CSc1ncc(Cl)c(C(=O)N(Cc2ccc(C)cc2)C2CCS(=O)(=O)C2)n1 (stereo not drawn)	88%
CCOc1ccccc1NC(c1nnc(-c2ccccc2)o1)c1ccc(F)cc1Cl (stereo not drawn)	1% (active)
O=C(NCc1ccc(F)cc1)C(=O)NCC(c1ccco1)S(=O)(=O)c1cccs1 (stereo not drawn)	8% (active)
COc1cc(C)ccc1OCCSc1nc2ccc(NC(=O)c3cccs3)cc2s1	72%
Cc1cc(C)c2c(CC(=O)Nc3cc(C(F)(F)F)ccc3Cl)coc2c1	66%
O=C(CC1Nc2cccc3cccc(c23)NC1=O)Nc1ccc(F)cc1 (stereo not drawn)	111%
COc1cc(OC)c(NC(=O)Nc2nnc(N(C)C3CCCCC3)s2)cc1Cl	23% (active)
Cc1ccc(/C=C/c2onc(C)c2S(=O)(=O)N2CCC(C(=O)Nc3cc(C)ccc3C)CC2)cc1	78%
COc1cccc(C2=C(C(C)=O)Sc3nnc(C4CCCCC4)n3N2C(C)=O)c1	81%
CCc1ccc2[nH]c3nc(SCC(=O)OC(C)C)nnc3c2c1	108%
CCCCN(CC)CCCNC(=O)c1cn(C)c(=O)c2c1c1ccccc1n2C	139%
CCOc1ccc(NC(=O)Cn2c(=O)n(-c3cccc(OC)c3)c(=O)c3c4c(sc32)CCCC4)cc1	95%
COc1ccc(CC(=O)NCc2ccc3c(c2)CCN3C(C)=O)cc1	96%
COc1ccc(C(=O)OCc2cc(=O)n3nc(-c4cccs4)sc3n2)cc1	60%
COc1ccc(NC(=O)C2CCN(C3=NS(=O)(=O)C(c4ccc(C)c(C)c4)=C3C)CC2)c(OC)c1	91%
Cc1cccc(C)c1-n1ncc(C(=O)N2CCN(c3ccccn3)CC2)c1C1CCN(C(=O)OC(C)(C)C)CC1	81%
Cc1ccc(N2CC3=C(C2=O)C(c2ccc(Br)cc2)NC(=O)N3C)cc1 (stereo not drawn)	74%

Structure (SMILES)	survival
O=C(CN1CCC(C(=O)c2ccc(F)cc2)CC1)Nc1ccccc1	83%
Cc1ccc(Nc2c(-c3cccnc3)nc3ccc(Cl)cn23)cc1	83%
CCOCCCN1C(=O)c2[nH]nc(-c3ccccc3O)c2C1c1ccc(CC)cc1 (stereo not drawn)	39% (active)
O=C(Cc1ccccc1)NC1CCN(S(=O)(=O)c2cccc(F)c2)CC1	80%
O=C(CN(Cc1ccccc1)C(=O)Cn1nnc(-c2ccc(F)cc2)n1)NC1CCCC1	70%
Cc1cccc(C)c1OCC(=O)NCC1(N(C)C)CCCCC1	86%
COc1cc(OC)c(N(C)C(=O)CSc2c3c(nc4ccc(Cl)cc24)CCCC3)cc1Cl	33% (active)
O=C(NCCCc1nc2ccccc2n1Cc1cccc(Cl)c1)c1ccco1	46% (active)
Cc1ccc2oc(-c3ccccc3C)nc2c1	105%
Cc1cc(S(=O)(=O)N2CCCC2)ccc1-n1cnnn1	113%
Cc1c(C(=O)Nc2ccccc2)sc2nc(-c3cc4ccccc4oc3=O)[nH]c(=O)c12	66%
O=C(Nc1ccccn1)C(=NO)C(=O)Nc1ccccn1	98%
COc1cccc(C(=O)Nc2ccc(-c3cc(C(F)(F)F)nn3-c3ccccc3)cc2)c1	46%
CC(=O)N1CCc2c(sc(NC(=O)CSc3ccccc3)c2-c2nc3ccccc3s2)C1	109%
COc1ccccc1CNC(=O)CSc1ncc(S(=O)(=O)c2ccc(C)c(Cl)c2)c(=O)[nH]1	124%
COc1ccc(-n2nc(C(=O)Nc3ccc(C)cn3)c3c4ccccc4n(C)c3c2=O)cc1	76%
CCN(CC)S(=O)(=O)c1ccc2c(c1)N(CC(=O)Nc1cccc(C(C)=O)c1)C(=O)CO2	84%
O=C(NCn1nc(-c2ccccc2)nc1-c1ccccc1)c1cccnc1	67%
COc1ccc(C(CC(=O)NCc2ccccc2Cl)N2Cc3ccccc3C2=O)cc1OC (stereo not drawn)	80%
Cc1ccc(C)c(NC(=O)c2ccc3c(c2)CCN3S(=O)(=O)c2ccccc2)c1	40% (active)
CCOC(=O)c1ccc(N2C(=O)c3[nH]nc(-c4ccc(C)cc4)c3C2c2cccc(F)c2)cc1 (stereo not drawn)	117%
COc1ccccc1CNC(=O)CSc1ncc2c(n1)-c1cc(Cl)ccc1N(Cc1ccccc1)S2(=O)=O	80%
CCC(C)Sc1oc(-c2ccco2)nc1S(=O)(=O)c1ccc(Cl)cc1 (stereo not drawn)	49% (active)
